High-throughput results (PubChem)
Sampled rows, rich in hits. Any-hit rate of the full collection: about 11%.
HPGD block: inhibitors of human 15-hydroxyprostaglandin dehydrogenase (HPGD); P15428; purified HPGD, NADH fluorescence kinetic, PGE2 substrate; Potency, µM, without a hit: at the top dose activity change, negative = inhibition, actives largely listed as inhibitors; hit rate 4.3% among 150,000; AID 894; also: potency is read from the fitted curve at half-maximal effect
Target sequence (P15428 whole entry, looked up): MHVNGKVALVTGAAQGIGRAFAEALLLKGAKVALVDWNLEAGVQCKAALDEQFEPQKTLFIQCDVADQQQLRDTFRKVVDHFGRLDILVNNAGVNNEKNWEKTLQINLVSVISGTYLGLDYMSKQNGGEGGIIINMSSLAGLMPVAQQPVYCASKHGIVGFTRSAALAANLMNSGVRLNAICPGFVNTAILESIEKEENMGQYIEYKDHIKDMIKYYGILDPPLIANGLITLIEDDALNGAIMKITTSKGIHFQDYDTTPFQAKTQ
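20 nM HPGD preincubated 15 min at room temperature with compound in 50 mM Tris-HCl pH 8, 0.01% Tween 20. Started with 1 mM NAD+ and 30 uM prostaglandin E2; NADH fluorescence (360/450 nm) read 5 times over 30-s intervals, last minus first.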
ALDH1A1 inh: ALDH1A1 (human) enzyme inhibition. Purified ALDH1A1, NADH fluorescence, propionaldehyde substrate. Potency, µM (top dose mostly 75.3 µM), inactives show at the highest dose activity, negative = inhibition, usual class: inhibitors. hit rate 7.3% among 220,000. AID 1030;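 also: potency is read from the fitted curve at half-maximal effect; plate controls were no enzyme wells and a reference inhibitor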
IMPase inh: membrane-permeable compound that blocks inositol monophosphatase | inhibition (IP1 accumulation), % at 46.1 µM | AID 901 | CHO-M1 cells, IP1 accumulation, HTRF TR-FRET ratio | 120,000 tested, under 10 active; active = well fitted curve in the direction sought with a large enough effect in the signal ratio, not every such curve was filed as active; inconclusive = small, poorly fitted or top-dose-only effect, or a change in a side signal; inactive = no such curve, though single readings can be large or run the other way; the % refers to the signal ratio;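 also: cells stimulated with carbachol in lithium chloride buffer; plate controls were DMSO basal wells for no effect and reference inhibitor wells for full effect; higher means more IMPase inhibition seen as more IP1 and lower FRET ratio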
Target sequence (P97697 whole entry, looked up): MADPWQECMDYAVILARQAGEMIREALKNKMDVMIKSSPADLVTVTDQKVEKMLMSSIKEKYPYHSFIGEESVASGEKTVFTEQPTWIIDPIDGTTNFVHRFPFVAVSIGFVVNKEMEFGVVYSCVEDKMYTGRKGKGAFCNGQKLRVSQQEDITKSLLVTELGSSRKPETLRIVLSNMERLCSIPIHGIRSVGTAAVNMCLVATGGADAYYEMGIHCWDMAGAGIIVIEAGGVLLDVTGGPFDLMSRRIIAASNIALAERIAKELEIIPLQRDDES
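Measured: the HTRF emission ratio (665/620 nm) plus the 620 nm donor channel, each fitted to the Hill equation to give AC50. Cells were CHO-M1 given compounds up to 46 uM and a 30 min carbachol stimulation at 37C.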
PNC inhibitor: blocks assembly of the perinucleolar compartment; activity change (PNC), negative = inhibition, % at 10 µM; PC3M PTB-GFP, PNC prevalence imaging, 16 h; stronger effect = lower value; hit rate 3.1% among 140,000;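 active = readout at or below -70, meaning at least 70% loss of cells showing the perinucleolar compartment, a nuclear body marking cancer cells; inconclusive = readout between -30 and a set limit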;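 also: plate controls were DMSO wells for no effect and camptothecin positive control wells for full effect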
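PC3M cells stably expressing PTB-GFP, 750–1000 cells/well, treated 16 h at 37 °C with compound (23 nl of library stock), in duplicate. After paraformaldehyde fixation and Hoechst stain, imaged at 20x; PNC prevalence scored by image analysis.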
IMPase Li cell: membrane-permeable IMPase blocker, potentiated with lithium. CHO-M1 cells, IP1 TR-FRET (IP-One), carbachol + lithium. Potency, µM (doses to about 59.4 µM), without a hit: at the top dose activity, negative = IMPase inhibition, most hits filed as inhibitors. hit rate 0.35% among 210,000. AID 1457; active = well fitted inhibition curve with a large enough effect; inconclusive = small, poorly fitted or top-dose-only effect; inactive = no such curve, though single readings can be large or run the other way;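 also: IP1 builds up when IMPase is blocked and the TR-FRET signal falls; potency is read from the fitted curve at half-maximal effect; plate controls were basal vehicle for no effect and high inhibitor control for full effect; nearly all actives have a fitted effect of over 50% in size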
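Test compounds were applied to CHO-M1 cells previously cultured for 16–30 h at 2000 per well. A small lithium amount accompanied them; after 30 min at 37C, IP1 was quantified by TR-FRET.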
* hit, by the source's call; [ ] = another dose, or the depositor's remark. Unless noted, calls follow the shape of the dose curve; as a rule, active = well fitted inhibition curve with a large enough effect (not every such curve was filed as active); inconclusive = small, poorly fitted or top-dose-only effect, or another doubt; inactive = no such curve, though single readings can be large or run the other way. Unless noted, % is scaled to controls: 0 for no effect and ±100 for the full control effect.

Screening CCNC(=S)Nc1ccc(Cc2ccncc2)cc1 returned ALDH1A1 inh inconclusive and IMPase Li cell 12%.
For O=C(c1cc(-c2ccccn2)nc2c(Cl)cccc12)N1CCN(C(=O)C2CCCO2)CC1 (stereo not given) the results were HPGD block -16%, ALDH1A1 inh -6%, IMPase inh 1, PNC inhibitor -18 and IMPase Li cell -2%[38.3 µM].
For CCOCCCNc1ccc(N2C(=O)C3CCCCC3C2=O)cc1[N+](=O)[O-] (stereo not given) the results were ALDH1A1 inh inconclusive and IMPase Li cell -1%.
CC(C)N(C(=O)CSc1nnc(CSc2ncccn2)n1C)C(C)C was read as ALDH1A1 inh 9% and IMPase Li cell -1%.
Screening Cc1c(N=C2C=C(Br)C(=O)C(Br)=C2)c(=O)n(-c2ccccc2)n1C returned ALDH1A1 inh 10µM* and IMPase Li cell 6%.
`O=C(c1ccco1)N1CCN(C(=O)C2CCCO2)CC1` (stereo not given) gave HPGD block -9%, ALDH1A1 inh 1%, IMPase inh -7, PNC inhibitor -100* and IMPase Li cell 0%.
CC12C(=O)N(Cc3ccco3)C(=O)C1C1c3ccccc3C2c2ccccc21 (stereo not given) was read as HPGD block -21%, ALDH1A1 inh 16µM*, IMPase inh 2, PNC inhibitor -6 and IMPase Li cell 44%[38.3 µM].
COc1cc2nc(N(C)CCCNC(=O)[C@@H]3CCCO3)nc(N)c2cc1OC was read as HPGD block inconclusive, ALDH1A1 inh inconclusive, IMPase inh -6[20.6 µM] and IMPase Li cell 4%.
For COc1cccc(S(=O)(=O)Nc2ccc(C(=O)NCc3ccco3)cc2)c1 the results were HPGD block inconclusive, ALDH1A1 inh 28µM*, IMPase inh -7, PNC inhibitor 36 and IMPase Li cell 19%.
CCOC(=O)N1CCc2c(sc3c2C(=O)NC(c2cc(OC)c(OC)c(OC)c2)N3)C1 (stereo not given) was read as IMPase inh 1.
For O=C(CSc1ncnc2nc[nH]c12)Nc1ccccc1C(F)(F)F the results were HPGD block 8.9µM*, ALDH1A1 inh 0%, IMPase inh 5, PNC inhibitor inconclusive and IMPase Li cell 5%[38.3 µM].
For COc1cc(/C=N/OCC(=O)NC23CC4CC(CC(C4)C2)C3)ccc1OCc1ccccc1 the results were ALDH1A1 inh 22µM*, IMPase inh 1 and PNC inhibitor -24.
For O=C(CCc1ccccc1)Nc1ccc(F)cc1F the results were HPGD block -9%, ALDH1A1 inh 9%, IMPase inh 0, PNC inhibitor -26 and IMPase Li cell 21%[38.3 µM].
`COc1ccccc1CNc1ncncc1-c1ccoc1` gave HPGD block -23%, ALDH1A1 inh 25µM* and IMPase Li cell 11%.
Screening CCOC(=O)c1cc(NC(=O)COC)ccc1O returned ALDH1A1 inh -4% and IMPase Li cell 5%.
`O=C(CN1CCN(c2ccccn2)CC1)Nc1ccc(Oc2ccccc2)cc1` gave HPGD block 6%, ALDH1A1 inh 25µM*, IMPase inh -6, PNC inhibitor -27 and IMPase Li cell 1%[38.3 µM].
For COC(=O)C1=C(C)NC(=O)/C1=C\c1cc(C)n(-c2ccccc2)c1C the results were ALDH1A1 inh 25µM* and IMPase Li cell 13%.
For C(=C\CSc1nnnn1-c1ccccc1)/CSc1nnnn1-c1ccccc1 the results were HPGD block inconclusive, ALDH1A1 inh 0.1µM*, IMPase inh 9, PNC inhibitor inconclusive and IMPase Li cell 5%[38.3 µM].
`O=c1c2ccccc2c(-c2ccc(Cl)cc2)nn1-c1ccccc1` gave HPGD block -8%, ALDH1A1 inh -9%, IMPase inh 0, PNC inhibitor 53 and IMPase Li cell 12%.
CCCOc1ccc(N2CC(C(=O)NC(C)C)CC2=O)cc1 (stereo not given) was read as HPGD block -6%, ALDH1A1 inh 0%, IMPase inh -1, PNC inhibitor 0 and IMPase Li cell 5%[38.3 µM].
`O=C(Nc1ccc(N2CCCCC2)c(Cl)c1)c1ccc(N2CCOCC2)c([N+](=O)[O-])c1` gave HPGD block -17%, ALDH1A1 inh 8.9µM*, IMPase inh 7, PNC inhibitor 32 and IMPase Li cell 15%[38.3 µM].
For CC1CCCCN1C(=S)NCc1ccco1 (stereo not given) the results were ALDH1A1 inh -4% and IMPase Li cell 6%.
Screening CC(C)Cc1csc(NC(=O)c2ccccc2Cl)c1C(=O)O returned HPGD block 14µM*, ALDH1A1 inh inconclusive, PNC inhibitor -13 and IMPase Li cell -10%.
`O=C(NNS(=O)(=O)c1ccc2ccccc2c1)c1cc(-c2ccccn2)nc2ccccc12` gave HPGD block -12%, ALDH1A1 inh -14%, PNC inhibitor -16 and IMPase Li cell 4%.
`CCOCc1cnc(C)nc1NCC(=O)c1c(C)n(C)c2ccc(OC)cc12` gave HPGD block -7%, ALDH1A1 inh 32µM*, IMPase inh 4, PNC inhibitor 6 and IMPase Li cell 0%[38.3 µM].
`CC1(C)CC(=O)C2=C(C1)Nc1ccccc1N=C2` gave HPGD block -12%, ALDH1A1 inh 1.8µM*, IMPase inh 19, PNC inhibitor -14 and IMPase Li cell 12%.
`O=C(Cc1ccccc1)NCc1ccc2c(c1)OCO2` gave HPGD block 32µM*, ALDH1A1 inh -6%, IMPase inh 3, PNC inhibitor 10 and IMPase Li cell -10%[38.3 µM].
`CC(=O)OC[C@@H]1O[C@H](C/C=N\O[C@@H](C)c2cn([C@H]3COC[C@H]3O)nn2)C=C[C@@H]1OC(C)=O` gave ALDH1A1 inh 11%[13.5 µM].
Cc1sc2nc(CN(Cc3cccs3)C(=O)NC3CCCCC3)[nH]c(=O)c2c1C was read as ALDH1A1 inh inconclusive, IMPase inh 14 and PNC inhibitor inconclusive.
Screening COc1ccc(-c2nc3c(c4c2C[C@H](c2ccccc2)OC4)CN(C(=O)Nc2cccc(C#N)c2)CC3)c(C)c1 returned HPGD block -1%, ALDH1A1 inh inconclusive and IMPase Li cell -5%.
O=C(CSCC(=O)N1CCCCC1)Nc1nc(-c2ccc(Cl)s2)cs1 was read as HPGD block inconclusive, ALDH1A1 inh 25µM*, IMPase inh 8, PNC inhibitor 8 and IMPase Li cell 26%[38.3 µM].
For Cn1ncc2c(Nc3ccc(-c4ccccc4)cc3)ncnc21 the results were HPGD block inconclusive, ALDH1A1 inh inconclusive, IMPase inh 11, PNC inhibitor -82* and IMPase Li cell 10%[38.3 µM].
`C/C(=N\NC(=O)CSc1nc2ccccc2[nH]1)c1ccncc1` gave ALDH1A1 inh inconclusive and IMPase Li cell 7%.
